Rows were chosen to be rich in hits. Some 2.3% of all compounds tested hit in one or more screens of this group.
CHO-K1 Ca PAM = nonselective calcium activators in parental CHO-K1 cells, primary screen, counter-screen for M1 PAM project, cell-based, Fluo-8 calcium fluorescence, full deck, 1536-well; ATP EC20; 0% at ATP EC20, 100% at ATP max; activation, % at 3 µM; hit rate 0.02% among 360,000;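 active means activation above the run cutoff, the mean activation of all test compounds plus 3 SD, cut at about 40% in these data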;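 further: peak over basal fluorescence ratio in a 140 s read after ATP addition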
CHO-K1 Ca antag = M1 antagonist counterscreen hit in parental CHO-K1 cells; ATP-induced calcium, Fluo-8 fluorescence; inhibition, % at 3 µM; hit rate 0.6% among 360,000; AID 602250;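 active means inhibition above a per-plate cutoff, the plate's mean sample inhibition plus 3 SD, cut at about 24% in these data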
CHRM1 PAM = human M1 muscarinic receptor positive allosteric modulators, primary screen, CHO-K1 cells, Fluo-8 calcium fluorescence, 1536-well; CHO-K1 hM1, ACh EC20; 0% = ACh EC20, 100% = maximal ACh; AID 588819, 2011; Muscarinic acetylcholine receptor M1 (Homo sapiens), P11229; activation, % at 3 µM; hit rate 0.088% among 360,000; in the data active means activation above about 19%, passing the limit was not always enough
Target sequence (P11229 whole entry, looked up): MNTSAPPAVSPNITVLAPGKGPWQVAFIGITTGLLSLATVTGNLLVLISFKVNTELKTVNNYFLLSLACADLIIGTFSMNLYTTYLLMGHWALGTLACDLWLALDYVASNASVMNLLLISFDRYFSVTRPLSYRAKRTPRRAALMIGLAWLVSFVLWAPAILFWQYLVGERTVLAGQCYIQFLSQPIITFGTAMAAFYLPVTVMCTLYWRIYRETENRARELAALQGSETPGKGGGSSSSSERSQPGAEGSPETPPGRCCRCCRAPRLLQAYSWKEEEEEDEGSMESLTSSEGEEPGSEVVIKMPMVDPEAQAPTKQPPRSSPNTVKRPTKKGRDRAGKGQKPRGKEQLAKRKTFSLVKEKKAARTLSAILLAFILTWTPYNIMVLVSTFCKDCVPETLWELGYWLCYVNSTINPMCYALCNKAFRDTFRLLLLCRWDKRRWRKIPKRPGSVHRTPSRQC
M1 ag = human M1 muscarinic receptor agonists, primary screen, Fluo-8 calcium fluorescence, CHO-K1 cells, HTS | CHO-K1 hM1, agonist mode; 0% DMSO, 100% acetylcholine EC100 | activation, % at 3 µM | AID 588814, 2011 | hit rate 0.33% among 360,000;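 active means activation above the run's mean compound activation plus 3 SD, cut at about 16% in these data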;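 further: peak over basal fluorescence ratio within a 140 s kinetic read after compound addition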
CHRM1 antagonist = human M1 muscarinic receptor antagonists, primary screen, CHO-K1 cells, Fluo-8 calcium fluorescence, 1536-well; Muscarinic acetylcholine receptor M1 (Homo sapiens), P11229; CHO-K1 hM1, ACh EC80 antagonist; inhibition, % at 3 µM; hit rate 1.3% among 360,000; AID 588852, 2011;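 active means percent inhibition above its own plate's cutoff, namely the mean of that plate's compound wells plus 3 SD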;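 further: peak over basal fluorescence ratio during 140 s after agonist addition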
M1 ag parental = counter-screen for M1 agonists: effect in parental CHO-K1 cells; Fluo-8 calcium fluorescence; scaled to maximal ATP response, vehicle zero; activation, % at 3 µM; hit rate 0.48% among 360,000; in the data active means activation above about 15%;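 further: untransfected CHO-K1 host cells lacking M1 receptor as counterscreen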
A number is an active result; - = inactive; . = no result given.

SMILES	CHO-K1 Ca PAM	CHO-K1 Ca antag	CHRM1 PAM	M1 ag	CHRM1 antagonist	M1 ag parental
CC1(C(=O)NC(=S)NNC(=O)c2ccncc2)CCCCC1	-	-	-	39	-	28
COc1cc(/C=N/OCC(=O)Nc2cc(C)on2)ccc1OCc1ccccc1	-	-	-	-	-	20
CN(CC(=O)Nc1ccc(S(=O)(=O)N2CCCC2)cc1)CC(=O)Nc1cccc(F)c1	-	-	-	-	-	18.1
COc1ccccc1C(CNC(=O)C(C)Oc1ccc(Br)cc1)N1CCCC1 (centres undefined)	-	-	-	-	31.2	-
Cc1cc(Oc2ccccc2)nc(NCc2ccccc2)n1	-	37.8	-	-	-	-
O=C(NNc1ccccc1)OCc1ccccc1	-	-	-	-	-	-
COC(=O)c1[nH]c2c(c1C)C(=O)CC(c1ccc(OC)c(OC)c1)C2 (centres undefined)	-	-	-	-	-	23.2
CCc1ccc(CN2CCC(Oc3ccc(C(=O)N4CCCC4)cc3)CC2)cc1	-	-	-	-	82	-
NC(=O)c1ccsc1NC(=O)COC(=O)/C=C/c1ccccc1[N+](=O)[O-]	-	-	-	-	-	18
COc1cc(/C=N/NC(=O)c2ccc(CN3C(=O)c4cccc5cccc3c45)cc2)cc(OC)c1O	-	-	-	-	-	15.5
COc1ccc(C(CNC(=O)c2oc3ccc(OC)cc3c2C)N2CCCC2)cc1 (centres undefined)	-	30	-	-	-	-
O=C(c1ccccc1)c1ccc2ccccc2c1	-	-	-	-	-	-
CC12CC3CC(C1)CC(C(=O)NNC(=O)c1ccncc1)(C3)C2	-	-	-	-	63	-
O=C(NNC(=O)c1ccc(-n2cncn2)c([N+](=O)[O-])c1)c1ccc(Cl)cc1	-	-	-	-	-	-
CN(C(=S)Nc1ccc(Oc2ccccc2)cc1)C1CCCCC1	-	-	-	-	39	-
CC1C(=O)N2CCCc3cc(NC(=O)C(=O)NCc4ccccn4)cc1c32 (centres undefined)	-	-	-	-	-	-
O=S(=O)(c1ccc(Cl)cc1)N1CCN(C2CCN(Cc3ccccc3)CC2)CC1	-	-	-	-	37	-
C=CCOn1c(=O)c(-c2ccc(Cl)cc2)[n+]([O-])c2ccccc21	-	-	-	-	-	-
O=C(Nc1ccc(Cl)cc1Cl)c1ccc2ncsc2c1	-	-	-	-	-	21
O=C(Nc1cccnc1)c1ccc(Oc2ccccc2)cc1	-	-	-	-	-	-
COc1ccc(NS(=O)(=O)c2cccc(C(=O)NCC(c3ccccc3OC)N3CCCC3)c2)cc1 (centres undefined)	-	-	-	-	82	-
O=C(NCCO)c1cccc(-c2cnc3cccnn23)c1	-	-	-	-	-	-
OCCN1CCN(c2ncnc3c2ncn3[C@H]2CN(Cc3ccncc3)C[C@@H](CO)O2)CC1	-	-	-	-	-	-
CCOC(=O)C1CCCN(CCC(=O)Nc2ccc(Br)cc2)C1 (centres undefined)	-	-	-	-	-	-
Cc1c(NC(=S)NC(=O)c2ccc(Cl)cc2)c(=O)n(-c2ccccc2)n1C	-	-	-	-	-	-
SMILES	CHO-K1 Ca PAM	CHO-K1 Ca antag	CHRM1 PAM	M1 ag	CHRM1 antagonist	M1 ag parental
Cc1cnc(C(=O)OCC(=O)Nc2ccc(Br)c(C)c2)cn1	-	-	-	-	-	-
CN1C(=O)c2ccc(C(=O)Nc3ccc4c(c3)OCO4)cc2C1=O	-	37	-	-	-	-
S=C(NCCNC(=S)Nc1ccccc1Cl)Nc1ccccc1Cl	-	-	-	-	-	16
CC1OC(CCc2cccc(Cl)c2)Cc2[nH][nH]c(=O)c21 (centres undefined)	-	-	.	.	.	-
CCCCc1ccc(NC(=O)CSc2nc(=O)n(CCN(CC)CC)c3c2CCC3)cc1	-	-	-	-	36.1	-
COc1ccc(CN2C(=NC(=O)C3CC3)SC3CS(=O)(=O)CC32)cc1OC (centres undefined)	-	-	-	-	-	-
CCOC(=O)c1c(C)[nH]c(C(=O)CC(=O)OC)c1C	-	-	-	-	-	-
COc1ccc(NC(=O)C2CCN(C(=O)c3ccccc3)CC2)c(OC)c1	-	-	-	-	60.9	-
CN1CCN(C2Cc3cc(F)ccc3Sc3ccc(Cl)cc32)CC1 (centres undefined)	-	-	-	-	100	-
C[C@@H]1COC(=O)[C@@H](Cc2ccc(F)cc2)CC/C=C\C[C@@H](CC(=O)NCCO)C(=O)N1	-	-	-	-	-	-
Cc1cc(Nc2ccc(Cl)cc2)nc(-c2ccccc2O)n1	-	-	-	-	-	-
Cc1ccc(OCCCNC2CCCC2)cc1	-	-	-	-	-	-
O=C(CCc1ccccc1)OCCOC(=O)CCc1ccccc1	-	-	-	-	-	-
OC(CC#CCN1CCCC1)(c1ccccc1)c1ccccc1	-	-	-	-	99.6	-
Cc1cc(C)c2c(N)c(C(=O)N3CCc4ccccc4C3)sc2n1	-	-	-	-	-	-
Cc1ccc(N2C(=O)c3cccc(Oc4ccc(Cl)cc4)c3C2=O)c(C)c1	-	-	-	-	-	-
Cc1ccc(S(=O)(=O)Nc2ccc(NC(=O)c3c(F)c(F)c(F)c(F)c3F)cc2)cc1	-	-	-	24	-	-
COc1ccc(CCC(=O)NC(C)c2ccccc2)cc1OC (centres undefined)	-	-	-	-	-	-
COc1ccc(C(=O)N2CCN(S(=O)(=O)c3ccc(F)cc3)CC2)cc1OC	-	-	-	-	-	20.2
O=C(/C=C/c1ccc(Cl)c([N+](=O)[O-])c1)Nc1ccc(NC(=O)c2ccco2)cc1	-	-	-	-	-	-
Cc1cccc(/C=N/NC(=O)c2ccc(Br)cc2)c1	-	-	-	-	-	17.1
Cc1cccc(NC(=O)NC(C)C(c2ccccc2)N2CCN(C)CC2)c1 (centres undefined)	-	-	-	-	-	-
O=[N+]([O-])c1ccc(Sc2cccc[n+]2[O-])c2nonc12	-	88	-	-	44	-
Cc1cc(/C=C2\NC(=S)N(C)C2=O)ccc1N1CCCC1	-	60.0	-	54.8	59.2	75.7
CCOc1ccc(NC(=S)NCc2ccco2)cc1	-	-	-	-	-	16.7

Assay outcomes (PubChem BioAssay)
